Inhibition data for 93 compounds are collected here from PubChem BioAssay AID1822 (The Scripps Research Institute Molecular Screening Center, 2009).

Hit rate of the full screen: of about 290,000 compounds, about 3,500 (1.2%) were called active. This is one part of a sample in which actives are shown more often than they occur. Unmarked numbers belong to inactive results.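 How the source made its calls: active means inhibition above the campaign mean inhibition over all tested compounds plus 3 SD (cut at about 28% in these data); inactive means the rest.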

In the assay the test system is M18 aspartyl aminopeptidase (Plasmodium falciparum 3D7). The experiment in a line: PfM18AAP inhibitors, malaria aminopeptidase, primary screen, biochemical, QFRET, recombinant enzyme (AID 1822).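 Further: 0% = plate median of test compound wells and 100% = 2 mM ZnCl2.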 The conditions noted are these: H-Glu-NHMec fluorogenic cleavage, at 7.35 µM, active compounds read high.
Turning to `C=CCNC(=O)c1ccccc1SCc1c(C)noc1C`, the inhibition (in general, the change of the read-out against control, counted positive when it falls) is -1.38%.
Next, `Cc1ccc(NC(=O)Nc2cccc(C(F)(F)F)c2)nc1`: -4.58%.
In the case of `Cc1cccc([C@@H]2[C@@H]3C(=O)N(Cc4ccccc4)C(=O)[C@@H]3[C@]3(C)C(=O)N(c4ccc(Br)cc4)C(=O)N23)c1` it was -12%; in that of `COc1cc(CN2CCN(Cc3ccc(C)cc3)CC2)c([N+](=O)[O-])cc1OC`, 29.9% (active).
Take `CC1CCN(S(=O)(=O)c2ccc3[nH]c(=O)ccc3c2)CC1`: the inhibition is -0.17%.
For the compound `COc1cc(NC(=O)C2=CC(c3ccco3)=NS(=O)(=O)N2C)cc(OC)c1OC`, the inhibition is 3.32%.
In the case of `S=C(c1ccccc1)N1CCCC1` it was -1.81%; in that of `c1ccc(-c2ccc3c(c2)NC(C2Nc4cc(-c5ccccc5)ccc4O2)O3)cc1` (stereo not drawn), 42.1% (active); in that of `O=C(O)c1cccc2c1C(=O)N(C1CCCC1)C2`, -3.09%.
Turning to `CCOc1ccccc1N1CCN(C(=S)Nc2ccc(S(N)(=O)=O)cc2)CC1`, the inhibition is 9.49%.
In the case of `CC(C)C1Cc2c(sc3c2c(=O)n(-c2ccccc2)c2nncn32)CO1` (stereo not drawn) it was 9.11%; in that of `Cc1ccc(NNC(=O)c2cccs2)cc1Cl`, 28.9% (active); in that of `COc1ccccc1CNC(=O)c1ccc(CS(=O)(=O)c2ccccc2)o1`, -0.58%.
Consider `CCOc1ccccc1N1C(=O)CC(Sc2nccc(C)n2)C1=O` (stereo not drawn), for which the inhibition is -4.13%.
With `O=C(Nc1nnc(C2COc3ccccc3O2)o1)c1ccc(F)cc1` (stereo not drawn), the inhibition is 5.07%.
In the case of `O=C(CSC1=NCCS1)Nc1nc(-c2ccccc2)cs1` it was 4.17%; in that of `COc1cc(NC(=S)N2CCCC(C)C2)cc(OC)c1OC` (stereo not drawn), 16.2%.
In the case of `CCC(CC)c1nnc(NC(=O)C2CCN(C(=O)c3ccco3)CC2)s1` it was 31.2% (active).
For `CCC(C)(C)NC(=O)C1c2ccccc2Oc2ccccc21`, the inhibition is 0.98%.
In the case of `Cc1nc2nc(COc3ccccc3)[nH]n2c(=O)c1Cc1ccccc1` it was 5.29%; in that of `Oc1c(Cl)cc(Cl)cc1/C=N/c1ncn[nH]1`, 45.4% (active).
Consider `CC(C)C1N=C2c3ccccc3N=C(SCC(=O)c3ccc(O)c(O)c3)N2C1=O` (stereo not drawn), for which the inhibition was 55.1% (active).
Next, `CCOC(=O)c1sc(/N=C/C2=C(O)CC(C)(C)CC2=O)c(C(=O)OCC)c1C`: -7.73%; `O=C(Nc1ccccc1)/C(=C\c1ccco1)NC(=O)c1ccco1`: 8.12%.
Next, `COC(=O)C1CCN(C(=O)c2ccc3oc(Cc4ccc(Cl)cc4)nc3c2)CC1`: 6.38%; `O=c1[nH]c2ccccc2n2c(-c3ccccc3)nnc12`: 33.2% (active).
Next, `O=C1CCN(CCc2ccccc2)CCN1CCOc1ccccc1`: 1.32%; `CN(Cc1ccccc1)C(=O)CSc1nc2ccccc2[nH]1`: 7.79%; `CCCCN(Cc1ccccc1)C(=O)C1CCN(Cc2sccc2C)CC1`: 10.9%.
For `CC(=O)Nc1cccc(C(=O)Nc2nc(C)cs2)c1`, the inhibition was -10.2%.
In the case of `CC(C)(C)c1ccc(C(CC(=O)O)NS(=O)(=O)Cc2ccccc2)cc1` (stereo not drawn) it was -3.96%; in that of `O=C(CO/N=C/c1ccccc1O)NNC(=O)c1ccccc1Cl`, 43.1% (active); in that of `COc1cc(CN2CCCN(C)CC2)c([N+](=O)[O-])cc1OC`, 13.4%.
In the case of `CC(=O)Nc1ccc(Nc2c3ccccc3nc3ccccc23)cc1` it was 4.35%; in that of `Cc1cccc([C@@H]2[C@@H]3C(=O)N(C)C(=O)[C@@H]3[C@@H]3C(=O)Nc4ccccc4C(=O)N23)c1`, -3.83%; in that of `O=C(c1ccccc1F)N1CCN(S(=O)(=O)c2ccc(Br)cc2)CC1`, 1.79%.
Next, `Cc1onc(-c2ccccc2)c1C(=O)NNC(=S)NC(=O)c1ccc(F)cc1`: 38.2% (active); `O=c1c2ccccc2[nH]c(=S)n1CCN1CCC(=C(c2ccc(F)cc2)c2ccc(F)cc2)CC1`: -3.53%; `COc1ccc(C(=O)NC2CC2)cc1OC1CCN(C/C=C/c2ccccc2)CC1`: -7.74%.
On to `CC(=O)c1ccc(NC(=O)Nc2ccc([N+](=O)[O-])cc2C)cc1`, for which the inhibition was -10.5%.
In the case of `CSC(=S)N/N=C/c1c[nH]c2ccccc12`, the inhibition is 9.14%.
Turning to `O=C(Nc1cccc([N+](=O)[O-])c1)Nn1cnnc1`, the inhibition is 77.4% (active).
Next, `Cc1[nH][nH]c(=O)c1N=Nc1ccccc1`: -5.94%; `CCSc1nc2sc3c(c2c(=O)[nH]1)CC(C)(C)OC3`: -5.01%.
Next, `O=C(NC1Cc2ccccc2C1)c1cc(COc2cccc(C(F)(F)F)c2)on1`: 0.88%; `CCS(=O)(=O)C1=NSC2=NC(=O)/C(=C\c3ccc(OS(=O)(=O)c4ccccc4)cc3)C(=N)N21`: 5.46%; `COc1ccc(OC)c(Nc2nc(-c3ccc(O)c(O)c3)cs2)c1`: 56.5% (active).
With `Fc1ccccc1COc1cccc2cccnc12`, the inhibition is -17.2%.
In the case of `O=C(c1cc2cc(Br)cc(Br)c2oc1=O)N1CCOCC1` it was -1.08%.
Take `Cc1ccc(S(=O)(=O)NNC(=O)/C=C/c2cccc(F)c2)cc1`: the inhibition was 12.8%.
Next, `COc1ccc2c(CC(=O)N3CCc4cc(OC)c(OC)cc4C3)coc2c1`: 3.64%; `N#C/C(=C\c1ccc(-c2cccc([N+](=O)[O-])c2)o1)C(=O)NCCN1CCOCC1`: 2.81%.
Take `Cc1nc2sc(C(=O)c3ccccc3)c(N)c2c2c1CCCC2`: the inhibition was 1.45%.
Turning to `Cc1ccc(Sc2cc(N3CCOCC3)nc(-c3ccccc3)n2)cc1`, the inhibition is 28.3% (active).
In the case of `Cc1cc(F)ccc1N1CCC(N2CCN(C)C(CCO)C2)CC1` (stereo not drawn), the inhibition is -5.24%.
In the case of `O=C(CSc1ncn[nH]1)Nc1nsc(-c2ccccc2)n1` it was 34.3% (active).
Next, `COc1cccc2cc(C(=O)NCc3ccc(C)cc3)c(=N)oc12`: 3.31%; `Cc1nc2sc(C(c3ccco3)N3CCC4(CC3)OCCO4)c(O)n2n1` (stereo not drawn): 0.84%; `Cc1ccc(C)c(NC(=O)CSc2nc3c(oc4ccccc43)c(=O)n2-c2ccccc2)c1`: 2.4%.
As for `C/C(CC1CC(C)(C)OC1=O)=N/Nc1nc(-c2ccccc2)cs1` (stereo not drawn), the inhibition was 6.59%.
Regarding `Brc1ccccc1/C=N/Nc1nc2ccccc2o1`, the inhibition was -0.38%.
For the compound `COc1cc(NC(=O)C2=CC(c3ccc(C)cc3)=NS(=O)(=O)N2C)cc(OC)c1OC`, the inhibition is 13.1%.
Next, `CCCN1C2CCCC1CC(NC(=O)c1cccc(OC)c1)C2` (stereo not drawn): -5.08%; `CCOC(=O)c1c(N)sc2c1CCCC2=O`: 13.3%; `S=c1[nH]nc2c3c4c(sc3ncn12)CCCC4`: 38.3% (active).
For the compound `Cc1ccc(NC(=O)CSc2sc3c(O)cc(=O)[nH]c3c2C#N)cc1C`, the inhibition is 9.88%.
With `COc1ccc(C(=O)O/N=C(\N)c2ccccn2)cc1[N+](=O)[O-]`, the inhibition was -11.1%.
In the case of `CCN(c1cccc(C)c1)S(=O)(=O)c1ccc(-c2coc(C)n2)cc1` it was -0.79%.
In the case of `O=C(Nc1sc2c(c1C(=O)O)CCC2)c1ccccc1F` it was -1.52%.
Next, `O=[N+]([O-])c1ccc(N2CCN(c3ccc(O)cc3)CC2)c(Cl)c1`: 36% (active); `CCOC(=O)c1ccc(NC(=S)N2CCN(c3ccccn3)CC2)cc1`: 0.52%.
For `O=C1CSC(=S)N1/N=C/c1ccc(O)c([N+](=O)[O-])c1`, the inhibition is 39.1% (active).
On to `COC(=O)c1c(NC(=O)C2CC(C)=C(C)CC2C(=O)O)sc2c1CCCCC2` (stereo not drawn), for which the inhibition is -0.05%.
In the case of `O=C(NNC(=O)c1ccco1)Nc1ccccc1` it was 48.6% (active); in that of `Cc1ccc(C(=O)Cn2cc([N+](=O)[O-])nc2C)cc1`, 1.83%; in that of `O=C1C(=O)N(CCCO)C(c2ccccc2)/C1=C(\O)c1ccc(Br)cc1` (stereo not drawn), -0.04%.
`COc1ccc2c(c1)C(C)=CC(C)(C)N2C(=O)CNCc1ccc2c(c1)OCO2`: the inhibition is 12.3%.
Next, `Cc1ccc(-n2c(C)cc(/C=N/Nc3ccc([N+](=O)[O-])cn3)c2C)c(C)c1`: 7.66%.
Regarding `CC1Cc2cc(/C(O)=C3\C(=O)C(=O)N(Cc4cccnc4)C3c3ccccc3F)ccc2O1` (stereo not drawn), the inhibition was 7.22%.
Next, `COCCNC(=O)C1CCN(C(=O)C2CC(=O)N(c3ccc(C)cc3)C2)CC1` (stereo not drawn): -4.37%; `NS(=O)(=O)c1ccc(Nc2nc(-c3ccccc3)cs2)cc1`: 2.74%; `COc1ccc(CNC(=O)C2CCN(C(=O)c3ccco3)CC2)cc1`: 2.47%.
Turning to `O=S(=O)(NC1CC1)c1ccc(F)c(F)c1`, the inhibition was -0.16%.
On to `Cc1ccc2c(c1)c1ncn(Cc3ccc(F)cc3)c(=O)c1n2C`, for which the inhibition is -2.55%.
Next, `COCCCNC(=O)C1CC(=O)N(CCc2ccc(F)cc2)C1` (stereo not drawn): 2.65%; `COc1ccc(NC(=S)N2CCCC(CO)C2)c(OC)c1` (stereo not drawn): 1.11%.
With `O=C(NCc1ccncc1)C1CCN(C(=O)c2cccc(Cl)c2)CC1`, the inhibition was -1.77%.
In the case of `COc1ccc(CNC(=O)c2c[nH]c3c(OC)cc(OC)cc3c2=O)cc1` it was 2.86%; in that of `Cc1cc2c(C)nc(N/N=C/c3ccccc3)nc2o1`, 37.1% (active); in that of `O=C(CSC1=Nc2ccccc2C2=NC(CC(=O)NCc3ccco3)C(=O)N12)NCc1ccco1` (stereo not drawn), 7.17%.
For the compound `Cc1ccc(N2C(=O)C3C4C=CC(CC4)C3C2=O)cc1Br` (stereo not drawn), the inhibition was -1.4%.
Regarding `CC(=O)NS(=O)(=O)c1ccc2c(c1)Cc1cc(S(=O)(=O)NC(C)=O)ccc1-2`, the inhibition is 10.3%.
As for `NC(=O)N/N=C\c1cccs1`, the inhibition is 1.75%.
